# Source: PubChem BioAssay AID2314 (National Center for Advancing Translational Sciences (NCATS), 2010)
# The campaign covered roughly 300,000 compounds. About 37,000 (12%) were called active. Many of the other results were omitted from the sample, so actives are more common in it than they were. Values without a mark were called inactive. Cut-off read from the data, not from the text of the source: active = max response mostly above about 13% (no sharp cut-off); inactive = mostly below about 14%.
# Assay: Cycloheximide Counterscreen for Small Molecule Inhibitors of Shiga Toxin; note: read at 38.3 µM for the half of the compounds with a filed dose; 0% is about no effect
# Conditions: cell reporter, cycloheximide protein synthesis inhibition counterscreen; stronger effect = higher value
row,SMILES,max response
1,COc1ccc(N(C)C(=O)C2CCN(S(=O)(=O)c3cccc4nsnc34)CC2)cc1,-1.67%
2,O=C(NCc1ccccc1)C1=C[C@@H](c2ccc(C(F)(F)F)cc2)C[C@@H](OCc2ccc(CO)cc2)O1,6.43%
3,O=C(COC(=O)c1ccc(S(=O)(=O)Nc2ccccc2)cc1)NCC1CCCO1 (configuration not stated),-1.31%
4,O=C1Nc2ccccc2C12Nc1ccccc1S2 (configuration not stated),33.2% (active)
5,COc1cc(NS(=O)(=O)c2ccc(NC(=O)c3ccc([N+](=O)[O-])cc3)cc2)ncn1,-2.23%
6,COc1ccc(NC(=O)CSCc2ccc([N+](=O)[O-])cc2)cc1OC,-3.9%
7,CC(C)C(C(=O)NCc1ccco1)N(CC1CCCO1)C(=O)CNS(=O)(=O)c1ccc(F)cc1 (configuration not stated),-6.69%
8,Cc1ccnc(NC(=O)c2ccco2)n1,10.2%
9,O=C(Nc1ccccc1)N1CCN(C(=O)Nc2ccccc2)CC1,-0.439%
10,CCN1CCN(C(=O)CCN2C(=O)c3ccccc3C2=O)CC1,-1.33%
11,N/C(=N\OC(=O)c1ccc2c(c1)OCO2)c1ccc(Br)cc1,32.7% (active)
12,O=C(NCc1ccccc1)C1CCN(C(=O)Cc2ccccc2)CC1,-1.63%
13,COc1ccc(C(=O)C[n+]2ccc(N)c(C)c2C)cc1,-5.16%
14,Cc1ccnc(NS(=O)(=O)c2ccc(NC(=O)c3oc4ccccc4c3C)cc2)n1,1.07%
15,COc1ccccc1C1CCN(c2ccc([N+](=O)[O-])cn2)CC1,4.09%
16,Cc1ccc(-c2cn3cc([N+](=O)[O-])ccc3n2)cc1,92.8% (active)
17,CCc1nnc(NC(=O)[C@@H](NC(=O)c2cccc(C)c2)C(C)C)s1,-2.22%
18,O=[N+]([O-])c1ccccc1/C=C/CN1CCC(O)CC1,0.466%
19,CCCCNc1ccc(C(=O)Nc2cccc(C)n2)cc1[N+](=O)[O-],12.7% (active)
20,Cc1cc(NC(=O)COC(=O)COc2ccc(Cl)cc2C)c([N+](=O)[O-])cc1C,-1.12%
21,COc1cccc(-n2c(=S)[nH]c3c(oc4ccccc43)c2=O)c1,18.5% (active)
22,Cc1cccc(NC(=O)C2CCCN(C(=O)NCc3ccccc3)C2)c1C (configuration not stated),1.32%
23,Cn1c(S(=O)(=O)O)nc2ccccc21,-1.42%
24,Cc1cccc(N2Cc3ccccc3C2=NC(=O)c2ccc(Cl)nc2)c1,35.1% (active)
25,COc1ccc(-n2c(C)cc(C(=O)CN3C(=O)NC4(CCc5ccccc54)C3=O)c2C)cc1 (configuration not stated),3.03%
26,C=CCN1C=C2C(=O)C(C)(OC(=O)CCc3ccccc3)C(=O)C=C2C=C1c1ccc(C#N)cc1 (configuration not stated),-1.82%
27,CC(C)c1ccc(S(=O)(=O)N2CCC3(CC2)OCCO3)cc1,-1.14%
